About 83,000 compounds went through this panel and 20% of them were active in at least one assay; those are over-represented in the sample as a whole.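 A percent growth of 40 corresponds to 60% growth inhibition; 0 means no net growth; -100 means all cells died. Active threshold: below 10.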 The source made the active and inactive calls.
What was measured:
Assay in all cases: NCI-60 one-dose screen, 48 h (100 = growth as untreated, 0 = no growth, -100 = all killed)
NCI-H23 lung = conditions: 10 µM unless noted
NCI-H226 lung = conditions: 10 µM unless noted
DU-145 prostate = conditions: 10 µM unless noted
MDA-MB-231 breast = conditions: 10 µM unless noted
SF-268 CNS = conditions: 10 µM unless noted
M14 melanoma = conditions: 10 µM unless noted
HCT-15 colon = conditions: 10 µM
HT29 colon = conditions: 10 µM unless noted
PC-3 prostate = conditions: 10 µM unless noted
UACC-62 melanoma = conditions: 10 µM unless noted
LOX IMVI melanoma = conditions: 10 µM unless noted
SK-MEL-28 melanoma = conditions: 10 µM unless noted
OVCAR-8 ovarian = conditions: 10 µM unless noted
OVCAR-5 ovarian = conditions: 10 µM unless noted
SK-OV-3 ovarian = conditions: 10 µM unless noted
OVCAR-3 ovarian = conditions: 10 µM unless noted
NCI/ADR-RES ovarian = conditions: 10 µM unless noted
SW-620 colon = conditions: 10 µM unless noted
MCF7 breast = conditions: 10 µM unless noted
KM12 colon = conditions: 10 µM unless noted

Measured: growth

CC(=O)O[C@H]1CCC2(C)C(=CCC3C2CCC2(C)/C(=N/OC(=O)c4ccc(N(CCCl)CCCl)cc4)CCC32)C1 (stereo not given in full)
inactive: NCI-H23 lung 45.8% | NCI-H226 lung 101% | DU-145 prostate 78.7% | MDA-MB-231 breast 40.5% | M14 melanoma 59.4% | HCT-15 colon 55.2% | HT29 colon 32.6% | PC-3 prostate 47.8% | UACC-62 melanoma 68.4% | SK-MEL-28 melanoma 81.8% | OVCAR-8 ovarian 56.4% | OVCAR-5 ovarian 81.7% | SK-OV-3 ovarian 102% | OVCAR-3 ovarian 53.5% | NCI/ADR-RES ovarian 44% | SW-620 colon 84.1% | MCF7 breast 39% | KM12 colon 47.6%
active: SF-268 CNS 5.4% | LOX IMVI melanoma 5.24%

O=[N+]([O-])c1ccc2cnn(CSP(=S)(c3ccccc3)c3ccccc3)c2c1
inactive: NCI-H23 lung 67.4% | NCI-H226 lung 77.4% | DU-145 prostate 105% | MDA-MB-231 breast 51.8% | SF-268 CNS 79.9% | M14 melanoma 58.1% | HCT-15 colon 48.1% | HT29 colon 39.6% | PC-3 prostate 58.6% | UACC-62 melanoma 43% | LOX IMVI melanoma 65% | SK-MEL-28 melanoma 74.1% | OVCAR-8 ovarian 82.4% | OVCAR-5 ovarian 96.7% | SK-OV-3 ovarian 90.1% | OVCAR-3 ovarian 71.6% | NCI/ADR-RES ovarian 49.8% | SW-620 colon 31.7% | MCF7 breast 26.8% | KM12 colon 63.7%

c1ccc([As]=[As]c2ccccc2)cc1 (stereo not given)
active: NCI-H23 lung -37.2% | NCI-H226 lung 5.17% | DU-145 prostate -6.06% | MDA-MB-231 breast -60.9% | SF-268 CNS -39.8% | M14 melanoma -30.2% | HCT-15 colon -86.2% | HT29 colon -82.8% | PC-3 prostate -22.9% | UACC-62 melanoma -76.4% | LOX IMVI melanoma -74.5% | SK-MEL-28 melanoma -25.5% | OVCAR-8 ovarian -22.4% | OVCAR-5 ovarian -7.9% | OVCAR-3 ovarian -93% | NCI/ADR-RES ovarian 9.34% | SW-620 colon -68.1% | MCF7 breast -76.2% | KM12 colon 9.67%
inactive: SK-OV-3 ovarian 27.5%

From PubChem BioAssay (NCI)
